High-throughput results as filed in PubChem.
FBW7 activator: activators of human E3 ligase FBW7; Q969H0; AlphaScreen FBW7–phospho-cyclin E peptide binding, activator screen; normalized activity (activation), % at 26.1 µM; 0.13% of 650,000 active; in the data active = normalized activity above about 1.9%;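 note: purified mutant Fbw7 with reduced substrate affinity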
TEAD-YAP inh: TEAD-YAP interaction inhibition. HEK-TIYL cells, TEAD-Gal4/YAP UAS-luciferase luminescence. inhibition, % at 9.12 µM. 1.4% of 640,000 active; in the data active = inhibition above about 32%;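 note: 0% = median of test compound wells and 100% = reference inhibitor wells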
MITF inh: blocks human microphthalmia-associated transcription factor | O75030 | AlphaScreen MITF homodimerization, bead proximity signal | inhibition, % at 2.6 µM | 0.91% of 650,000 active | AID 1259374; in the data active = inhibition above about 50%;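 note: 0% = vehicle wells with protein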
Target sequence (O75030 whole entry, looked up): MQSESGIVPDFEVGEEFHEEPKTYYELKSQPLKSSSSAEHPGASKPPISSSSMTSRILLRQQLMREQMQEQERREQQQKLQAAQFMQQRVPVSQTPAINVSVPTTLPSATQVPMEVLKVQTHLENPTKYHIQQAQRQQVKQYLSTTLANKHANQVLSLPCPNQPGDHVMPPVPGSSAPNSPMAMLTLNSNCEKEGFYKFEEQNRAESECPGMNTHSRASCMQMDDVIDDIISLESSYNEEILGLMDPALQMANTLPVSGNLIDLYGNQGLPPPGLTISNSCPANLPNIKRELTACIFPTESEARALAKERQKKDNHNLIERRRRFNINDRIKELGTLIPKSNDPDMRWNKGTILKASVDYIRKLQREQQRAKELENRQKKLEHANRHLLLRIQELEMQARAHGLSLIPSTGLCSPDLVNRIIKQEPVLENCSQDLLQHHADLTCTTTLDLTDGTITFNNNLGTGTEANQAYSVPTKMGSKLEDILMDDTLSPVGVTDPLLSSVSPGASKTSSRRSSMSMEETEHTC
GPR151 activ: activates the human receptor GPR151 | Q8TDV0 | PathHunter beta-arrestin GPR151 cells, luminescence | activation, % at 11.2 µM | 1% of 650,000 active; in the data active = activation above about 4.9%;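 note: 0% = median of compound wells and 100% = cells with positive control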
MITF inh conf: confirmation of human MITF inhibitors. AlphaScreen MITF homodimerization, biotin/His-MITF beads. 16% of 4,700 active. shares compounds with MITF inh. inhibition, % at 2.6 µM. AID 1259372;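 active = inhibition above a cutoff derived from the DMSO control wells, cut at about 28% in these data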;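 note: 0% = MITF dimer wells with DMSO only; inhibitors lower the bead chemiluminescence by keeping MITF from dimerizing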
AS interf DR: AlphaScreen optical interference, dose response counter-screen; 6% of 480 active; shares compounds with MITF inh; AlphaScreen optical interference counterscreen, cell-free; IC50, µM; call rule not given here
AlphaScreen intf2: optically interferes with AlphaScreen signal | shares compounds with MITF inh | LysRS AlphaScreen counterscreen, signal interference, triplicate | inhibition, % at 2.6 µM | 7.6% of 4,700 active | AID 1259376;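 active = inhibition above a cutoff derived from the DMSO control wells, cut at about 30% in these data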
* hit, by the source's call; . = no result given. Shown are actives, neighbours in structure and some others; about 3.5% of the full set was active somewhere.

SMILES	FBW7 activator	TEAD-YAP inh	MITF inh	GPR151 activ	MITF inh conf	AlphaScreen intf2	others
Oc1ccc(CNc2ccccc2)c2cccnc12	-0.7	3.8	73.2*	0.2	43.7*	80.5*
c1cc(-c2cncc(N3CCOCC3)c2)nc(Nc2ccc(-n3cncn3)cc2)n1	0.7	7.8	15.9	-1.7	.	.
O=C(N/N=C/c1c[nH]c2ccccc12)c1cc(-c2ccncc2)nc2ccccc12	0.0	35.1*	5.9	-2.1	.	.
CC(=O)Nc1ccc(N2CCN(C(=O)c3ccccc3)CC2)cc1	0.0	8.7	53.2*	2.3	-12.3	-2.9
CC(C)N(Cc1ccccc1)C(=O)C1=CCN(S(=O)(=O)c2ccccc2)CC1	0.1	9.5	8.7	1.0	.	.
O=C(NNC(=S)Nc1ccccc1C(F)(F)F)c1ccccn1	-0.8	-37.2	112.9*	-2.1	103.6*	100.2*
Cc1cc(C(=O)CSc2nc(N)cc(=O)[nH]2)ccc1F	-0.3	-13.9	-12.8	-1.1	.	.
O=C(COc1ccc(F)cc1)NCC1(c2cccs2)CCCC1	0.4	2.4	11.5	0.9	.	.
COc1cccc(COC(=O)Nc2ccc(-c3cn[nH]c3)cc2N(C)CCN(C)C)c1	1.0	-16.3	68.2*	-1.4	73.2*	10.9	AS interf DR=>6.48
O=C(CN1CCCN(CC(=O)NCc2ccccc2)CC1)NCc1ccccc1	0.1	-9.5	93.0*	-0.4	3.6	-2.4
CCC(CO)N1CC2([N+](=O)[O-])CC=C(C)C([N+](=O)[O-])(C1)C2 (stereo not given)	0.1	-1.3	4.0	1.3	.	.
O=C(CN1CCCC1)Nc1ccc(N2CCCCC2)cc1	-0.1	-11.8	-11.9	-1.7	.	.
CC(C(=O)NC12CC3CC(CC(C3)C1)C2)N(C)CCOc1ccccc1 (stereo not given)	-0.2	2.2	50.8*	-2.1	4.6	15.0
COc1cccc(-n2c(=O)c3sccc3n(CC(=O)Nc3ccccc3OC)c2=O)c1	-0.1	11.0	13.1	0.2	.	.
COc1cccc(CN2CCN(C3CCCCC3)CC2)c1	0.1	5.8	60.3*	-0.4	-12.0	-4.3
O=C(c1ccc(F)cc1)N1CCN(Cc2ccccc2C(F)(F)F)CC1	-0.2	-1.0	64.9*	-0.5	-4.4	-4.2
CN(CCN1CCOCC1)C1CCN(C(=O)CNC(=O)/C=C/c2cccs2)CC1	0.1	6.7	62.3*	-0.9	0.6	13.2
COc1ccc(C(=O)n2nc(-c3ccco3)nc2N)cc1	-0.5	-1.1	80.0*	-0.5	77.7*	48.7*
CC(=O)N(/N=C1\Sc2ccccc2C1=O)c1ccc(Br)cc1	-0.3	-12.1	27.4	0.0	.	.
COc1ccccc1COCC(O)CNCC12CC3CC(CC(C3)C1)C2 (stereo not given)	0.7	9.8	63.8*	-0.6	15.4	16.5
CCCCc1ccc(NC(=S)NN2CCOCC2)cc1	-0.1	-22.1	-3.1	4.3	.	.
CS(=O)(=O)c1ccc(Sc2ccc(C(=O)O)cc2)cc1	-0.1	0.8	-13.8	-0.3	.	.
CCOc1ccc(CNC(=O)CN2C(=O)C(CC)Sc3ccccc32)cc1OC (stereo not given)	0.1	8.6	50.8*	0.4	17.5	7.5
COc1ccc(CN2CCN(Cc3ccco3)CC2)c(OC)c1	-0.1	4.3	73.1*	1.7	13.7	14.8
COc1cc(OCC(=O)O)cc(OC)c1OC	-0.2	0.1	14.0	2.6	.	.
SMILES	FBW7 activator	TEAD-YAP inh	MITF inh	GPR151 activ	MITF inh conf	AlphaScreen intf2	others
Cc1ccccc1CNC(=O)c1ccc(F)cc1	0.2	3.9	9.9	1.0	.	.
COc1ccc(NC(=O)Cn2nnc(-c3ccccc3NC(=O)c3cccs3)n2)cc1	-0.1	-10.2	5.3	0.2	.	.
c1ccc(-c2cn[nH]c2C2CCN(C3CCSCC3)CC2)cc1	0.0	6.0	-4.9	2.5	.	.
CC(C)=CCN1CCc2nnc(CNC(=O)c3ccccn3)n2CC1	0.0	0.2	2.6	0.0	.	.
Cc1c(NC(=O)c2cc(-c3cccc(Br)c3)nc3ccccc23)c(=O)n(-c2ccccc2)n1C	0.8	10.3	1.4	-0.2	.	.
CN(CCCc1nc2ccccc2[nH]1)Cc1cccc(C#N)c1	-0.2	-4.8	-0.3	-2.7	.	.
Brc1ccc(CN2CCN(c3ccccn3)CC2)cc1	0.3	8.6	52.6*	-0.3	-2.0	2.7
COc1cccc(CN2CCN(C(=O)C3CC3)[C@@H](C)C2)c1	0.0	-7.7	62.5*	-1.1	18.1	20.8
CCn1c(O)c(/C=C2\C=Nc3ccc(Br)cc32)sc1=O	0.1	-9.3	15.3	0.8	.	.
Cc1cc(C(=O)N=c2sc3cc4c(cc3n2C)OCCO4)no1	-0.1	-23.2	76.3*	0.3	1.6	-6.1
CNc1nc(-c2cc(F)ccc2F)cs1	-0.1	-12.3	-6.8	0.0	.	.
CC(=O)c1cccc(NC(=O)COc2ccc(S(=O)(=O)NCC(C)C)cc2C)c1	0.0	0.0	0.3	-2.0	.	.
OCCC1CN(Cc2ccn[nH]2)CCN1Cc1ccccc1F (stereo not given)	0.1	4.6	2.4	-0.6	.	.
Oc1c(Br)cc(CN2CCCCC2)c2cccnc12	-1.0	65.8*	92.5*	-0.5	112.0*	100.6*
COC(=O)c1cc(S(=O)(=O)NCc2ccccc2OC)c[nH]1	0.5	14.6	75.4*	1.1	3.5	9.0
COc1ccc(CNC(=O)C/C(C)=N/NC(=O)Cc2ccc(Cl)cc2)cc1	0.0	5.0	1.6	0.2	.	.
C/C=C\C1=C(C(=O)O)N2C(=O)C(NC(=O)C(N)c3ccc(O)cc3)C2SC1 (stereo not given)	0.3	-10.2	50.8*	-1.1	28.4*	4.6	AS interf DR=>6.48
O=C(NC1CCN(Cc2ccccc2)CC1)c1ccc2nc(-c3cccs3)sc2c1	-0.1	-1.1	52.2*	1.4	59.5*	1.0	AS interf DR=>6.38
CSc1ccc(CN2CCN(C(=O)C(c3ccccc3)c3ccccc3)CC2)cc1	0.1	-2.6	53.1*	-1.6	-0.3	-0.3
Cc1ccc(NC(=O)N2CCCc3ccccc32)cc1	-0.2	-17.4	-4.2	0.3	.	.
COc1cc(/C=N/N=C2\NC(=O)C(CC(=O)O)S2)ccc1OCc1ccc(C)cc1 (stereo not given)	0.2	-40.4	65.7*	-1.3	44.9*	3.6	AS interf DR=>6.48
CO[C@H]1/C=C/O[C@@]2(C)Oc3c(C)c(O)c4c(O)c(c(/C=N\N5CCN(C)CC5)c(O)c4c3C2=O)NC(=O)/C(C)=C\C=C\C(C)[C@H](O)[C@@H](C)[C@@H](O)[C@@H](C)[C@@H](OC(C)=O)[C@@H]1C (stereo not given in full)	-0.1	1.6	-13.9	-1.5	.	.
Cc1ccc(OCCN2CCCCC2)c([N+](=O)[O-])c1	-0.1	-7.0	64.1*	1.5	19.4	14.2
O=C(c1cccnc1)N1CCN(Cc2cccc(Cl)c2)CC1	0.0	-3.0	64.9*	2.1	-5.9	9.3
